These sequences were tested against PRRX1 (Homo sapiens, UniProt P54821 80-166, F113S) (assay: PBM; 200 nM protein, PBS). Conditions: dsDNA, one strand shown.
Sequence of PRRX1 (P54821 80-166 F113S): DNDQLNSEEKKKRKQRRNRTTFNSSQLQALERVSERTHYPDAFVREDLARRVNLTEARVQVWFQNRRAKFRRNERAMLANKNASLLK

Row | Sequence | binding signal
1 | AGACGAGC | 9.44 upbm affinity estimate (log intensity, higher = more binding, comparable within an allelic series)
2 | CCGTGTCC | 9.3 upbm affinity estimate (log intensity, higher = more binding, comparable within an allelic series)
3 | ACCCCGGG | 9.35 upbm affinity estimate (log intensity, higher = more binding, comparable within an allelic series)
4 | ACTGTTAT | 10.2 upbm affinity estimate (log intensity, higher = more binding, comparable within an allelic series)
5 | CGGAACCG | 9.35 upbm affinity estimate (log intensity, higher = more binding, comparable within an allelic series)
6 | GGCCTACC | 9.31 upbm affinity estimate (log intensity, higher = more binding, comparable within an allelic series)
7 | GCCCGTCC | 9.26 upbm affinity estimate (log intensity, higher = more binding, comparable within an allelic series)
8 | CCCAAAGG | 9.18 upbm affinity estimate (log intensity, higher = more binding, comparable within an allelic series)
9 | CATATTGG | 10 upbm affinity estimate (log intensity, higher = more binding, comparable within an allelic series)
10 | ACTAATCA | 10.9 upbm affinity estimate (log intensity, higher = more binding, comparable within an allelic series)
11 | CATAAATC | 10.2 upbm affinity estimate (log intensity, higher = more binding, comparable within an allelic series)
12 | AATTATAG | 11.2 upbm affinity estimate (log intensity, higher = more binding, comparable within an allelic series)
13 | GTCCCCCA | 9.39 upbm affinity estimate (log intensity, higher = more binding, comparable within an allelic series)
14 | ACGCCGGA | 9.29 upbm affinity estimate (log intensity, higher = more binding, comparable within an allelic series)
15 | CTATAATC | 10.5 upbm affinity estimate (log intensity, higher = more binding, comparable within an allelic series)
16 | ACGCCCCG | 9.23 upbm affinity estimate (log intensity, higher = more binding, comparable within an allelic series)
17 | ACTTTAAG | 10.1 upbm affinity estimate (log intensity, higher = more binding, comparable within an allelic series)
18 | GCCGGACC | 9.13 upbm affinity estimate (log intensity, higher = more binding, comparable within an allelic series)
19 | GTCCCCAC | 9.29 upbm affinity estimate (log intensity, higher = more binding, comparable within an allelic series)
20 | CCAACACC | 9.31 upbm affinity estimate (log intensity, higher = more binding, comparable within an allelic series)

Row | Sequence | binding signal
21 | AAATAATT | 11.1 upbm affinity estimate (log intensity, higher = more binding, comparable within an allelic series)
22 | AATTATTG | 11.1 upbm affinity estimate (log intensity, higher = more binding, comparable within an allelic series)
23 | CCTGGAAC | 9.61 upbm affinity estimate (log intensity, higher = more binding, comparable within an allelic series)
24 | CCGGCCAG | 8.97 upbm affinity estimate (log intensity, higher = more binding, comparable within an allelic series)
25 | AATTAAAC | 11.1 upbm affinity estimate (log intensity, higher = more binding, comparable within an allelic series)
26 | CGGCACCG | 9.31 upbm affinity estimate (log intensity, higher = more binding, comparable within an allelic series)
27 | CAGGCCGC | 9.29 upbm affinity estimate (log intensity, higher = more binding, comparable within an allelic series)
28 | GCTCGGCC | 9.12 upbm affinity estimate (log intensity, higher = more binding, comparable within an allelic series)
29 | AGTGGTAA | 10 upbm affinity estimate (log intensity, higher = more binding, comparable within an allelic series)
30 | TTAATCAA | 11.1 upbm affinity estimate (log intensity, higher = more binding, comparable within an allelic series)
31 | CTTAATCA | 10.9 upbm affinity estimate (log intensity, higher = more binding, comparable within an allelic series)
32 | GAGCGGCC | 9.25 upbm affinity estimate (log intensity, higher = more binding, comparable within an allelic series)
33 | AGCCGGGC | 8.99 upbm affinity estimate (log intensity, higher = more binding, comparable within an allelic series)
34 | CGTCTGGA | 9.4 upbm affinity estimate (log intensity, higher = more binding, comparable within an allelic series)
35 | ACCGAGGG | 8.94 upbm affinity estimate (log intensity, higher = more binding, comparable within an allelic series)
36 | AATTATGC | 11.1 upbm affinity estimate (log intensity, higher = more binding, comparable within an allelic series)
37 | GACGTTGC | 9.46 upbm affinity estimate (log intensity, higher = more binding, comparable within an allelic series)
38 | ACGTTGCG | 9.5 upbm affinity estimate (log intensity, higher = more binding, comparable within an allelic series)
39 | CGTAAGTA | 10 upbm affinity estimate (log intensity, higher = more binding, comparable within an allelic series)
40 | CACGTGGC | 9.17 upbm affinity estimate (log intensity, higher = more binding, comparable within an allelic series)

These sequences were tested against HOXB6 (Homo sapiens, UniProt P17509 132-218, K202E) (assay: PBM; 200 nM protein, PBS). Conditions: dsDNA, one strand shown.
Sequence of HOXB6 (P17509 132-218 K202E): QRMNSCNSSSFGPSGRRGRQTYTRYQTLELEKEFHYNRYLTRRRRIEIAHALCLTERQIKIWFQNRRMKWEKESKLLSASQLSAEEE

Row | Sequence | binding signal
41 | GCCGGACC | 8.9 upbm affinity estimate (log intensity, higher = more binding, comparable within an allelic series)
42 | GTCCCCAC | 9.01 upbm affinity estimate (log intensity, higher = more binding, comparable within an allelic series)
43 | AAATAATT | 9.97 upbm affinity estimate (log intensity, higher = more binding, comparable within an allelic series)

The sequences below were run against HOXA2 (Homo sapiens, UniProt O43364 129-215, R185T) (assay: PBM; 200 nM protein, PBS). Conditions: dsDNA, one strand shown.
Sequence of HOXA2 (Homo sapiens, UniProt O43364 129-215, R185T) (O43364 129-215 R185T): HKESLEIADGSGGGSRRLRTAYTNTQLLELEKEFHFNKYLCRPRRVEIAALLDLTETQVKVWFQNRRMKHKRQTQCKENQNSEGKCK

Row | Sequence | binding signal
44 | ACTAATCA | 12.5 upbm affinity estimate (log intensity, higher = more binding, comparable within an allelic series)
45 | ACGCCGGA | 7.08 upbm affinity estimate (log intensity, higher = more binding, comparable within an allelic series)
46 | CCGGCCAG | 7.26 upbm affinity estimate (log intensity, higher = more binding, comparable within an allelic series)
47 | CAGGCCGC | 7.44 upbm affinity estimate (log intensity, higher = more binding, comparable within an allelic series)
48 | GCTCGGCC | 7.15 upbm affinity estimate (log intensity, higher = more binding, comparable within an allelic series)

What follows are sequences tested against MSX2 (Homo sapiens, UniProt P35548 130-214, R199I) (assay: PBM; 200 nM protein, PBS). Conditions: dsDNA, one strand shown.
Sequence of MSX2 (Homo sapiens, UniProt P35548 130-214, R199I) (P35548 130-214 R199I): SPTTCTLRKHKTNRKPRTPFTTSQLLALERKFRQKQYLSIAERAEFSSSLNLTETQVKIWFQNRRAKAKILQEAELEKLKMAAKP

Row | Sequence | binding signal
49 | ACCCCGGG | 9.55 upbm affinity estimate (log intensity, higher = more binding, comparable within an allelic series)
50 | ACTAATCA | 11.2 upbm affinity estimate (log intensity, higher = more binding, comparable within an allelic series)
51 | AATTATAG | 12.2 upbm affinity estimate (log intensity, higher = more binding, comparable within an allelic series)
52 | ACGCCCCG | 9.45 upbm affinity estimate (log intensity, higher = more binding, comparable within an allelic series)
53 | AATTATTG | 12.3 upbm affinity estimate (log intensity, higher = more binding, comparable within an allelic series)
54 | CGGCACCG | 9.48 upbm affinity estimate (log intensity, higher = more binding, comparable within an allelic series)

What follows are sequences tested against ALX1 (Homo sapiens, UniProt Q15699 118-204, L144V) (assay: PBM; 200 nM protein, PBS). Conditions: dsDNA, one strand shown.
Sequence of ALX1 (Homo sapiens, UniProt Q15699 118-204, L144V) (Q15699 118-204 L144V): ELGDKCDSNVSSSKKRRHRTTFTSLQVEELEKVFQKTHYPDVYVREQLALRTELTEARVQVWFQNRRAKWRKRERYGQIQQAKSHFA

Row | Sequence | binding signal
55 | CCGGCCAG | 6.59 upbm affinity estimate (log intensity, higher = more binding, comparable within an allelic series)
56 | AATTAAAC | 11.3 upbm affinity estimate (log intensity, higher = more binding, comparable within an allelic series)
57 | ACCGAGGG | 6.46 upbm affinity estimate (log intensity, higher = more binding, comparable within an allelic series)

Each sequence was assayed against ALX3 (Homo sapiens, UniProt O95076 139-225, N203Q) (assay: PBM; 200 nM protein, PBS). Conditions: dsDNA, one strand shown.
Sequence of ALX3 (O95076 139-225 N203Q): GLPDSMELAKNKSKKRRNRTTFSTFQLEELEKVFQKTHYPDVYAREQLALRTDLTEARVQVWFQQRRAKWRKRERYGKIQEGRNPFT

Row | Sequence | binding signal
58 | ACGCCCCG | 7.74 upbm affinity estimate (log intensity, higher = more binding, comparable within an allelic series)
59 | CCGGCCAG | 7.68 upbm affinity estimate (log intensity, higher = more binding, comparable within an allelic series)
60 | AGCCGGGC | 7.69 upbm affinity estimate (log intensity, higher = more binding, comparable within an allelic series)
61 | ACCGAGGG | 7.64 upbm affinity estimate (log intensity, higher = more binding, comparable within an allelic series)

What follows are sequences tested against HOXD13 (Homo sapiens, UniProt P35453 263-343, T313R) (assay: PBM; 200 nM protein, PBS). Conditions: dsDNA, one strand shown.
Sequence of HOXD13 (Homo sapiens, UniProt P35453 263-343, T313R) (P35453 263-343 T313R): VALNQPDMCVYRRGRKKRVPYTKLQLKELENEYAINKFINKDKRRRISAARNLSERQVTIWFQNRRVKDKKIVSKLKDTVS

Row | Sequence | binding signal
62 | GGCCTACC | 9.55 upbm affinity estimate (log intensity, higher = more binding, comparable within an allelic series)
63 | CCCAAAGG | 9.56 upbm affinity estimate (log intensity, higher = more binding, comparable within an allelic series)
64 | CATAAATC | 10.7 upbm affinity estimate (log intensity, higher = more binding, comparable within an allelic series)
65 | GCTCGGCC | 9.46 upbm affinity estimate (log intensity, higher = more binding, comparable within an allelic series)

What follows are sequences tested against T1, NKX2-6 (Homo sapiens, UniProt A6NCS4 118-204) (assay: PBM; 200 nM protein, PBS). Conditions: dsDNA, one strand shown.
T1 sequence: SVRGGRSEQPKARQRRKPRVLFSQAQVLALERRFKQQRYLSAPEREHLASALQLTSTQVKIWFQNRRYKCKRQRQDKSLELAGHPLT

Row | Sequence | binding signal
66 | AGACGAGC | 9.38 upbm affinity estimate (log intensity, higher = more binding, comparable within an allelic series)
67 | ACGCCCCG | 9.2 upbm affinity estimate (log intensity, higher = more binding, comparable within an allelic series)
68 | ACTTTAAG | 12.5 upbm affinity estimate (log intensity, higher = more binding, comparable within an allelic series)

The sequences below were run against PITX2 (Homo sapiens, UniProt Q99697 72-157) (assay: PBM; 200 nM protein, PBS). Conditions: dsDNA, one strand shown.

Row | Sequence | binding signal
69 | CGGAACCG | 7.68 upbm affinity estimate (log intensity, higher = more binding, comparable within an allelic series)
70 | CCGGCCAG | 7.87 upbm affinity estimate (log intensity, higher = more binding, comparable within an allelic series)
71 | CGGCACCG | 7.77 upbm affinity estimate (log intensity, higher = more binding, comparable within an allelic series)
72 | ACGTTGCG | 7.94 upbm affinity estimate (log intensity, higher = more binding, comparable within an allelic series)

What follows are sequences tested against SHOX (Homo sapiens, UniProt O15266 103-189, R173C) (assay: PBM; 200 nM protein, PBS). Conditions: dsDNA, one strand shown.
Sequence of SHOX (O15266 103-189 R173C): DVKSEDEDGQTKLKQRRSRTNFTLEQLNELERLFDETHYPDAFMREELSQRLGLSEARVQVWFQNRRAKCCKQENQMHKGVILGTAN

Row | Sequence | binding signal
73 | AATTATAG | 9.23 upbm affinity estimate (log intensity, higher = more binding, comparable within an allelic series)
74 | AATTAAAC | 9.29 upbm affinity estimate (log intensity, higher = more binding, comparable within an allelic series)
75 | AATTATGC | 9.27 upbm affinity estimate (log intensity, higher = more binding, comparable within an allelic series)

Each sequence was assayed against HOXA2 (Homo sapiens, UniProt O43364 129-215, R185K) (assay: PBM; 200 nM protein, PBS). Conditions: dsDNA, one strand shown.
Sequence of HOXA2 (Homo sapiens, UniProt O43364 129-215, R185K) (O43364 129-215 R185K): as the sequence (O43364 129-215 R185T) above, with T57K counted along it

Row | Sequence | binding signal
76 | ACGCCGGA | 10.3 upbm affinity estimate (log intensity, higher = more binding, comparable within an allelic series)
77 | CCGGCCAG | 9.96 upbm affinity estimate (log intensity, higher = more binding, comparable within an allelic series)
78 | CAGGCCGC | 10.3 upbm affinity estimate (log intensity, higher = more binding, comparable within an allelic series)
79 | GCTCGGCC | 10.3 upbm affinity estimate (log intensity, higher = more binding, comparable within an allelic series)

These sequences were tested against ALX1 (Homo sapiens, UniProt Q15699 118-204, L144R) (assay: PBM; 200 nM protein, PBS). Conditions: dsDNA, one strand shown.
Sequence of ALX1 (Homo sapiens, UniProt Q15699 118-204, L144R) (Q15699 118-204 L144R): as the sequence (Q15699 118-204 L144V) above, with V27R counted along it

Row | Sequence | binding signal
80 | AATTATTG | 11.1 upbm affinity estimate (log intensity, higher = more binding, comparable within an allelic series)
81 | CCGGCCAG | 6.61 upbm affinity estimate (log intensity, higher = more binding, comparable within an allelic series)
82 | AATTAAAC | 11 upbm affinity estimate (log intensity, higher = more binding, comparable within an allelic series)
83 | TTAATCAA | 11.2 upbm affinity estimate (log intensity, higher = more binding, comparable within an allelic series)
84 | ACCGAGGG | 6.47 upbm affinity estimate (log intensity, higher = more binding, comparable within an allelic series)

Each sequence was assayed against HOXD13 (Homo sapiens, UniProt P35453 263-343) (assay: PBM; 200 nM protein, PBS). Conditions: dsDNA, one strand shown.
Sequence of HOXD13 (Homo sapiens, UniProt P35453 263-343) (P35453 263-343): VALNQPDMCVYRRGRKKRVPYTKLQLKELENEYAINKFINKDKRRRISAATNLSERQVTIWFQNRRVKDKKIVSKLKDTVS

Row | Sequence | binding signal
85 | GGCCTACC | 9.49 upbm affinity estimate (log intensity, higher = more binding, comparable within an allelic series)
86 | CCCAAAGG | 9.54 upbm affinity estimate (log intensity, higher = more binding, comparable within an allelic series)
87 | CATAAATC | 11.8 upbm affinity estimate (log intensity, higher = more binding, comparable within an allelic series)
88 | GCTCGGCC | 9.56 upbm affinity estimate (log intensity, higher = more binding, comparable within an allelic series)

Each sequence was assayed against MSX2 (Homo sapiens, UniProt P35548 130-214) (assay: PBM; 200 nM protein, PBS). Conditions: dsDNA, one strand shown.
Sequence of MSX2 (Homo sapiens, UniProt P35548 130-214) (P35548 130-214): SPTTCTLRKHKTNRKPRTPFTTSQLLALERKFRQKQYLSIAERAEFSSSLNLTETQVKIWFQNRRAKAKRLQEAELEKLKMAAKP

Row | Sequence | binding signal
89 | ACCCCGGG | 9.62 upbm affinity estimate (log intensity, higher = more binding, comparable within an allelic series)
90 | ACGCCCCG | 9.36 upbm affinity estimate (log intensity, higher = more binding, comparable within an allelic series)
91 | AATTATTG | 13.4 upbm affinity estimate (log intensity, higher = more binding, comparable within an allelic series)
92 | CGGCACCG | 9.42 upbm affinity estimate (log intensity, higher = more binding, comparable within an allelic series)
